Screening data as filed in PubChem BioAssay.
Rows were chosen to be rich in hits. Some 7.1% of all compounds tested hit in one or more screens of this group.
MARV entry inh: Marburg virus entry inhibition | AID 720532 | Marburg virus pseudotype entry/binding inhibition, cell-based | actives 6.5% (n = 18,000) | Potency, µM (highest dose often 49.2 µM), usual class: inhibitors
LASV entry inh: blocks Lassa virus binding or cell entry. Lassa virus pseudotyped entry inhibition, cell-based qHTS. Potency, µM (doses to about 49.2 µM), usual class: inhibitors. actives 4.1% (n = 18,000)
Numbers stand for hits; - = inactive; ? = inconclusive; ! = not active in a repeat; [ ] = dose if it differs, or a comment. The call rests on the fitted dose curve; tested in HEK293 cells.

SMILES | MARV entry inh | LASV entry inh
CCOC(=O)c1c(C)[nH]c2ccc3c(c12)CN1CCc2cc(OC)ccc2[C@@H]1O3 | 5.6µM | ?
NC1(c2ccc(-c3nc4ccn5c(=O)[nH]nc5c4cc3-c3ccccc3)cc2)CCC1 | 6.31µM | ?
O=[N+]([O-])c1ccc(CN2[C@H](COCc3ccccc3)[C@@H](N3CCCC3)CS2(=O)=O)cc1 | - | -
COC(=O)Nc1nc2ccc(S(=O)(=O)c3ccc(NC(=O)Nc4cc(C(F)(F)F)ccc4F)cc3)cc2[nH]1 | - | -
C=C1C(O)C2OC3(CCC(/C=C/C(C)C4CC(C)=CC5(OC(CC(C)(O)C(=O)O)CCC5O)O4)O3)CCC2OC1C(O)CC(C)C1OC2(CCCCO2)CCC1C (centres undefined) | 0.146µM | ?
C[N+]1(CCC(C(N)=O)(c2ccccc2)c2ccccc2)CCCCC1 | - | -
O=C(O)CCC/C=C\CC1C2CCC(O2)C1CNNC(=O)Nc1ccccc1 (centres undefined) | - | -
Cc1cc(C)c(N(Cc2ccccc2)S(=O)(=O)c2ccc(OCCNC(=O)c3cc4ccccc4o3)cc2)c(C(=O)NO)c1 | 5.01µM | 12.6µM
CC[C@@]1(O)C(=O)OCc2c1cc1n(c2=O)Cc2cc3cc(O)ccc3nc2-1 | ? | 0.11µM
COC(=O)CNC(=O)c1cnn(-c2ncc3c(n2)-c2ccccc2CCC3)c1C1CC1 | - | -
CCOC(=O)C1C(C(=O)OC)=C(c2ccc(F)cc2)c2ccccc2N1S(=O)(=O)C(F)(F)F (centres undefined) | - | -
COc1ccccc1C1CC(=O)Oc2c(C(C)C)ccc(C)c21 (centres undefined) | - | -
OC(CCN1CCCC1)(c1ccccc1)C1CCCCC1 (centres undefined) | 16µM | -
COc1cc(C)c(NC(=O)CN(C)C)cc1Nc1nc(Nc2cccc(F)c2C(N)=O)c2cc[nH]c2n1 | 0.79µM | ?
O=C(O)c1ccccc1Nc1ccccc1 | - | -
CC(=O)OCC(=O)[C@@]12OC(C)(C)O[C@@H]1C[C@H]1[C@@H]3C[C@H](F)C4=CC(=O)C=C[C@]4(C)[C@@]3(F)[C@@H](O)C[C@@]12C | - | -
COC1=CC(=O)C(C(=O)c2ccccc2)=CC1=O | - | -
CCC(N)C(O)c1ccc(O)c(O)c1 (centres undefined) | - | -
Cc1ccccc1-n1c(C)nc2ccccc2c1=O | - | ?
CC=CCCN1C=C(C(C)=O)C(c2ccccc2)NC1=O (centres undefined) | -[8.59 µM] | -[8.59 µM]
COc1cc(CN2CCC3(CCC(CNC(=O)c4ccccc4)O3)CC2)cc(OC)c1 (centres undefined) | 13µM | -
Nc1ncnc2c1ccn2[C@@H]1O[C@H](CO)[C@@H](O)[C@H]1O | 1.41µM | 2.51µM
C[C@]12CC[C@H](O)CC1=CC[C@@H]1[C@@H]2CC[C@]2(C)C(=O)CC[C@@H]12 | - | -
O=C1Nc2ccccc2C2(CCN(CCc3ccc(C(F)(F)F)cc3)CC2)O1 | 11µM | ?
CCc1ccccc1OC[C@@H](O)CN[C@H]1CCCc2ccccc21 | 8.9µM | 28µM
SMILES | MARV entry inh | LASV entry inh
CC1=CC2C(=O)c3cccc(O)c3C(=O)C2C(O)=C1 (centres undefined) | - | -
COc1cc(N)c(Cl)cc1C(=O)CCC1CCN(CCNS(C)(=O)=O)CC1 | 32µM! | ?
CCC1CN(CCNC(=O)c2cc3ccccc3oc2=O)Cc2cc(OC)ccc2O1 (centres undefined) | ? | -
COC(=O)CC1C2(C)CC34OC5(C)O[C@@]6(C7/C(=C(/OC)C(C)C)C(=O)OC(c8ccoc8)[C@@]7(C)C(OC(=O)C(C)C)C(OC)[C@]6(O5)[C@@]13C)C(OC)[C@]4(OC)C2OC(C)=O (some centres undefined) | 7.08µM | ?
O=C1/C(=C\c2ccccc2)C[C@@]2(O)[C@H]3Cc4ccc(O)c5c4[C@@]2(CCN3CC2CC2)[C@@H]1O5 | 11.2µM | 3.55µM
COc1cc(OC)c2c(=O)c(-c3ccccc3)c(C)oc2c1OC | - | -
Oc1ccc2c3c1O[C@H]1[C@H](O)CC[C@@]4(O)[C@@H](C2)N(CC2CC2)CC[C@]314 | - | -
Cc1cccc(C2=NN(c3ccccc3)[C@H](CO)[C@H]2c2ccc(Cl)cc2)c1 | - | -
NCCC[C@@H](CC(=O)N[C@@H]1CCNC[C@H]1C(=O)N[C@H](CC(=O)N[C@@H](CCC(=O)O)CC(=O)O)Cc1ccccc1)NC(=O)C[C@H](Cc1c[nH]c2ccccc12)NC(=O)[C@@H]1CNCC[C@H]1N | - | -
COc1ccc2c(c1OC)C(=O)OC2C1c2cc3c(cc2CCN1C)OCO3 (centres undefined) | - | -
C[C@@]12CCC=C[C@H]1[C@H](c1ccccc1Br)N(Cc1ccccc1)C2=O | 20µM | -
COc1cc2c(cc1OC)CN(C(=O)[C@@H]1C[C@H](NCc3cn(C)c4ccccc34)CN1C1Cc3ccccc3C1)CC2 | - | -
CCCCN1CC(COCc2ccccc2)Oc2cccc(Oc3ccccc3)c2S1(=O)=O (centres undefined) | - | 3.96µM
COC(=O)C1=C(C)N(Cc2ccccc2)C(=NCc2ccc(OC)cc2)NC1c1cccc(F)c1 (centres undefined) | -[8.59 µM] | -[8.59 µM]
